From PubChem
HT1080 IDH1KD tx: toxicity to HT-1080 IDH1 knockdown cells (counter line) | HT-1080 IDH1 knockdown viability, ATP luminescence, 48 h | Potency, µM (titrated, usually from 46.1 µM), most hits filed as cytotoxic | 360,000 compounds, 2% hits | AID 686971
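After a 2 h attachment period, IDH1KD HT-1080 cells took pin-transferred compound for 48 h at 37 °C; ATP-based luminescence after 10 min room-temperature reagent incubation reported viability.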
ATXN viability: reduces viability in counter-screen for ATXN expression inhibitors; S2 cells (HEK-293 line with an ATXN2-luciferase reporter) viability, CellTiter-Fluor protease fluorescence, 24 h; Potency, µM (doses to about 56.7 µM), most hits filed as cytotoxic; 400,000 compounds, 0.49% hits; AID 651635; also: nearly all actives have a fitted effect of over 40% in size
KB-3-1 tox: KB-3-1 parental cell cytotoxicity; KB-3-1 viability, CellTiter-Glo ATP luminescence, 72 h; AID 1347075; 400,000 compounds, 1.4% hits; Potency, µM (series often up to 46.1 µM), usual class: cytotoxic; also: nearly all actives have a fitted effect of over 60% in size
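Using CellTiter-Glo luminescence, growth of non-resistant KB-3-1 adenocarcinoma cells is assessed 72 h after pin-tool compound addition at 37 °C. Normalized responses across the concentration series yield fitted curves.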
KB-V1 cytotox: KB-V1 MDR subline cytotoxicity | Potency, µM (top dose mostly 46.1 µM), hits mostly cytotoxic | 400,000 compounds, 3.4% hits | KB-V1 MDR cells viability, CellTiter-Glo, 72 h; also: nearly all actives have a fitted effect of over 60% in size
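In this primary screen, KB-V1 cells overexpressing P-gp are incubated with library compounds (lowest to highest concentration) for 72 h at 37 degrees C before a luminescent ATP viability read.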
HT1080NT lethal: kills 2HG-producing HT-1080-NT fibrosarcoma cells. HT-1080-NT fibrosarcoma viability, CellTiter-Glo ATP luminescence, 48 h. Potency, µM (highest dose often 46.1 µM), usual class: cytotoxic. 360,000 compounds, 1.6% hits. AID 686970;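 also: NT is the 2HG producing partner of a matched IDH1 knockdown line; nearly all actives have a fitted effect of over 55% in size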
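Fibrosarcoma NT cells, 750 per well in 5% FBS RPMI, were exposed to compound for 48 hours. Viability: CellTiter-Glo luminescence.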
ATXN2 expr inh: ATXN2 expression inhibition; HEK-293 ATXN2-luciferase reporter, luminescence, 24 h; Potency, µM (doses to about 57 µM), most hits filed as inhibitors; 360,000 compounds, 0.72% hits; AID 1745845; also: nearly all actives have a fitted effect of over 55% in size
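qHTS (up to 57 uM final) was run with 24 h compound exposure of reporter cells at 37 °C. Each well was multiplexed: SteadyGlo luminescence measured ATXN2-luciferase expression after a fluorogenic Gly-Phe-AFC viability readout (25 uM final).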
Numbers stand for hits; – = inactive; ? = inconclusive; · = no result given; ! = repeats disagree; [ ] = remark or other dose. In the library only some 6.2% were active in any assay of this set; here they are far more common. Calls follow the shape of the dose curve; as a rule, active = well fitted curve in the direction sought with a large enough effect; inconclusive = small, poorly fitted or top-dose-only effect, or another doubt; inactive = no such curve, though single readings can be large; an effect the other way counts as inactive or inconclusive.

SMILES	HT1080 IDH1KD tx	ATXN viability	KB-3-1 tox	KB-V1 cytotox	HT1080NT lethal	ATXN2 expr inh
COc1ccccc1CCC(=O)Nc1ncc(C)s1	–	–	?	23µM	–	–
COc1ccc(CC(N)c2csc(NC(=O)C(c3ccccc3)c3ccccc3)n2)cc1 (centres undefined)	21µM	?	?	21µM	?	?
C[C@H](O)[C@@H]1CN2CCc3c([nH]c4ccccc34)[C@@H]2C[C@@H]1N(C)C(=O)c1ccco1	?	–	?	?	26µM	–
Cc1ccccc1OCCn1cc(C=O)c2ccccc21	?	–	?	16µM	–	–
COc1cc(C(=O)Nc2ccc3c(c2)CCN3C(C)=O)cc(OC)c1OC	2.6µM	–	3.3µM	?	?	·
Cc1ccc(-c2n[nH]c3c2C(c2cccs2)N(c2ccc(Cl)cc2)C3=O)cc1 (centres undefined)	·	?	?	–	·	?
CCOC(=O)C1C(=O)CC(C)(O)C(C(=O)OCC)C1c1ccccc1 (centres undefined)	–	–	–	–	–	–
COc1cc(-c2ncc3ccccn23)cc(OC)c1OC	–	–	–	15µM	–	–
COC(=O)c1cc(-c2ccc(OC)c(OC)c2)n[nH]1	–	?	–	–	–	–
COc1ccc(CNC(=O)c2ccc3c(c2)CCN3S(=O)(=O)c2ccc(C)cc2)cc1	·	–	–	–	·	–
CSc1ccc(Cl)c(C(=O)N2CCN(c3ncccn3)CC2)c1	–	–	–	–	–	–
CC1=Nc2cc(C(=O)NCCN3CCOCC3)ccc2Sc2c(C)ccc(C)c21	?	–	14.6µM	18.4µM	?	·
NC(=S)NN=C1CCCCCCCC1	–	?	18.4µM	–	–	–
COC(=O)C1CCN(Cc2ccc(OCCCN3CCN(c4ccc([N+](=O)[O-])cc4)CC3)cc2)CC1	15µM	–	–	?	–	·
Cc1cc(C)c2nc(NNC(=O)c3cc(-c4cccs4)nc4ccccc34)sc2c1	?	–	–	–	?	?
Cc1ccc(SC[C@H](C)CN2CC[C@H](C)CCC2=O)cc1	–	?	?	18.4µM!	–	–
C#CCN(C[C@@H]1[C@@H](OC(=O)NCc2ccccc2F)[C@@H](OC(=O)NCc2ccccc2F)Cn2c(=O)ccc(=O)n21)S(=O)(=O)c1ccc(C)cc1	6.5µM	4µM	15µM	–	6.5µM	4µM
O=C1CC(c2cc(F)ccc2F)c2cc3c(cc2N1)CCC3 (centres undefined)	2.59µM	–	4.61µM	–	2.59µM	–
NC(=S)NN=C1CCCCCCCCC1	–	–	–	?	–	–
Cn1c(-c2ccc(F)cc2)cnc1NCc1ccc(C#N)cc1	–	–	–	21µM	–	–
COc1ccc(-n2nc(C(=O)Nc3cc(C)c(Cl)cc3OC)c3c4ccccc4n(C)c3c2=O)cc1	·	–	–	–	·	–
CCCCC[C@@H](C)N1C[C@@H](COCc2ccccc2)Oc2cc(N3CCC[C@@H]3COC)ccc2S1(=O)=O	–	–	–	–	–	–
Cc1ccc(C(C)n2cc(C(=O)NCc3cccnc3)nn2)cc1 (centres undefined)	–	–	–	15µM	–	–
O=C(NC1CCCCC1)c1nc(C2CCNCC2)oc1-c1ccccc1	?	–	–	–	?	–
COc1ccc(OC)c(NC(=O)c2ccc(-c3nc(COc4ccccc4)c(C)o3)cc2)c1	·	–	–	–	·	–
SMILES	HT1080 IDH1KD tx	ATXN viability	KB-3-1 tox	KB-V1 cytotox	HT1080NT lethal	ATXN2 expr inh
CCOC1=C2[C@H](c3ccccc3)N(S(=O)(=O)c3ccc(C)cc3)C(C(C)(C)C)[C@H]2C(C#N)(C#N)C(C#N)(C#N)C1 (some centres undefined)	?	18µM	–	–	?	25µM
COc1ccc(CC(=O)N/N=C/c2c(C)n(C)c3ccccc23)cc1OC	13µM	?	?	?	?	·
C=CCn1c(SCC(=O)Nc2nccs2)nnc1-c1cc2cccc(OC)c2o1	?	?	–	2.1µM	?	?
O=C(/C=C/c1cccc(Cl)c1)c1ccc([N+](=O)[O-])o1	?	8.9µM	?	–	?	4.5µM
O=C(CCCc1nc2ccccc2s1)N1CCN(S(=O)(=O)c2cccs2)CC1	–	–	–	23.1µM	–	–
COCCn1c(SCC(=O)Nc2ccccc2OC)nnc1-c1ccco1	–	–	–	–	–	–
CC(=O)c1ccc(NC(=O)c2cc3c(=O)oc4ccc(C)cc4c3s2)cc1	·	–	–	–	·	–
Cc1ccc2nc(NC(=O)CSCC(=O)OCC(=O)c3ccc(Br)cc3)sc2c1	–	–	–	–	–	5.6µM
Nc1ccc(C(=O)N/N=C/c2cn(Cc3ccccc3)c3ccccc23)cc1	?	–	?	29µM	–	–
Cc1ccc2nc(NC(=O)CCNS(=O)(=O)c3ccc(Br)s3)sc2c1	?	?	–	18µM	?	–
O=C(O)c1cccc(NC2=C(n3nnc4ccccc43)C(=O)c3ccccc3C2=O)c1	–	?	–	–	–	·
CC[C@H](C)[C@@H]1NC(=O)[C@H]([C@@H](C)CC)NC(=O)[C@@H](CC(C)C)NC(=O)[C@H](Cc2ccccc2)NC(=O)[C@H](Cc2ccccc2)NC(=O)[C@@H]2CCCN2C(=O)[C@@H]2CCCN2C(=O)[C@H](C(C)C)NC(=O)[C@H](CC(C)C)NC1=O	?	28µM	?	–	?	?
CCCCCCCCn1c2c(c(=N)c3ccccc31)CCC2	9.2µM	?	3.3µM	–	23µM	7.5µM
COc1ccc(/C=C2\CCCC3C2=NN(C(=O)CSc2ncn[nH]2)C3c2ccc(OC)cc2)cc1 (centres undefined)	?	–	–	–	?	–
CCc1ccccc1OCCCOc1ccc(OC)cc1	–	–	–	–	–	–
COc1ccc([C@H]2CC(=O)C=C(c3ccc(Cl)c(C(F)(F)F)c3)C2)cc1OC	–	?	–	–	–	?
CCOC(=O)c1ccccc1NC(=O)Cn1c(-c2nonc2N)nc2ccccc21	0.92µM	?	1µM	1.5µM	?	–
COc1ccccc1/C=C/C=N/n1c(-c2ccccc2)n[nH]c1=S	–	–	–	–	–	–
CCOC(=O)N1CCN(Cc2ccc3c(c2)CN(C(=O)c2ccc(C#CC(C)(C)O)o2)CCO3)CC1	·	–	·	·	·	·
O=C(CCCCCn1c(=O)[nH]c2ccccc2c1=O)NCc1ccccc1	·	·	–	–	·	·
CCCCCNC(=O)C(c1ccc(C#N)cc1)n1c(=O)c(-c2ccco2)nc2ccccc21 (centres undefined)	–	·	–	–	–	·
O=C(C[n+]1cccc2ccccc21)c1ccc(F)cc1	·	·	–	–	·	·
CCCC1=C(C(=O)OCC)C(c2ccc(OC)c(CSc3ccccn3)c2)C(C#N)=C(N)O1 (centres undefined)	–	–	–	21µM	–	–
C#CC[N+](C)(C)CCCCCCCCC	?	–	5.8µM	–	?	?
O=C1/C(=C/c2cccc(Br)c2)SC(=S)N1CCC(=O)N(CCO)c1ccccc1	–	–	?	–	–	–
Cc1ccccc1-n1c(Cc2cccs2)n[nH]c1=S	?	–	–	–	?	–
CCOC(=O)C1C(=O)CC(O)(c2ccccc2)CC1c1ccccc1 (centres undefined)	–	–	–	23.1µM	–	–
